This is part of a sample that, as a whole, favours compounds with a hit. Of some 83,000 tested, about 20% had one in any assay.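 Interpretation: 100, growth as untreated; towards 0, rising growth inhibition; 0, no net growth; 0 to -100, cell death. Compounds scoring below 10 were considered active.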 A number with no mark means an inactive call. Active and inactive are the calls of the source.

Among the test systems are NCI-H23 lung; NCI-H226 lung; NCI-H322M lung; HOP-62 NSCLC; NCI-H460 lung; HOP-92 NSCLC; NCI-H522 lung; A549/ATCC NSCLC; 786-0 renal; COLO 205 colon; DU-145 prostate; K-562 leukemia; MALME-3M melanoma; MDA-MB-231 breast; RXF 393 renal; SF-268 CNS; SF-295 CNS; SF-539 CNS; UACC-257 melanoma; M14 melanoma.
Common to all, as to experiment: NCI-60 one-dose screen, 48 h (100 = growth as untreated, 0 = no growth, -100 = all killed)
Holding throughout (details): 10 µM unless noted

Turning to `Cc1ccc(-c2nn(C)c(=O)c3noc(-c4ccc(C)cc4)c23)cc1`, the growth was 43.1% in the assay on NCI-H23 lung; 58% in the assay with NCI-H226 lung; 56.4% in the assay on NCI-H322M lung; 28.1% with HOP-62 NSCLC; 22.7% with NCI-H460 lung; 14.2% in the assay on HOP-92 NSCLC. The growth in the assay with NCI-H522 lung was 9.02% (active); in the assay on A549/ATCC NSCLC, 46.2%; in the assay with 786-0 renal, 29%; with COLO 205 colon, 12.5%; in the assay on DU-145 prostate, 35.3%; with K-562 leukemia, 17%. Also, the growth is 73.9% in the assay on MALME-3M melanoma; 58.3% in the assay with MDA-MB-231 breast; 13.6% in the assay with RXF 393 renal; 55.1% in the assay with SF-268 CNS; 41.2% in the assay with SF-295 CNS; -4.12% (active) in the assay with SF-539 CNS. Also, the growth in the assay on UACC-257 melanoma is 62.8%; in the assay on M14 melanoma, 21.6%.

`CCCCCCN1C(=O)/C(=c2\sc3n(c2=O)C2C(NN=3)N(CC)C(=O)N2CC)c2ccccc21` (stereo not given): the growth with NCI-H23 lung was 25.6%; with NCI-H226 lung, -5.26% (active); with NCI-H322M lung, 43.5%; with HOP-62 NSCLC it was -1.75% (active); with NCI-H460 lung, -27.7% (active); in the assay with HOP-92 NSCLC, 37%. In addition, the growth is -28.7% (active) in the assay on NCI-H522 lung; -47.6% (active) with A549/ATCC NSCLC; -67.2% (active) in the assay with 786-0 renal; 7.62% (active) in the assay with COLO 205 colon; 24.4% in the assay on DU-145 prostate; 6.81% (active) in the assay with K-562 leukemia. Also, the growth in the assay on MALME-3M melanoma was 6.95% (active); with MDA-MB-231 breast, 14.8%; with RXF 393 renal, 25.8%; in the assay on SF-268 CNS, 27.5%; with SF-295 CNS, -23% (active); in the assay with SF-539 CNS, -54.9% (active). The growth with UACC-257 melanoma is 39.3%; with M14 melanoma it was 20.3%.

As for `COc1ccc(CN2c3ccccc3Sc3ccccc32)c(F)c1`, the growth in the assay with NCI-H23 lung was 50.5%; with NCI-H226 lung, 56.1%; in the assay with NCI-H322M lung, 44.7%; with HOP-62 NSCLC it was 26.6%; in the assay with NCI-H460 lung, 11%; in the assay on HOP-92 NSCLC, 33.2%. Also, the growth in the assay on NCI-H522 lung is -12% (active); with A549/ATCC NSCLC, 34.1%; in the assay with 786-0 renal, 42.2%; in the assay with COLO 205 colon, 11.7%; in the assay with DU-145 prostate it was 20.5%; in the assay on K-562 leukemia, 8.99% (active). Further, the growth in the assay on MALME-3M melanoma is 57%; in the assay on MDA-MB-231 breast, 60.4%; with RXF 393 renal it was 0.721% (active); in the assay on SF-268 CNS it was 52.3%; in the assay on SF-295 CNS it was 7.51% (active); in the assay with SF-539 CNS it was -3.66% (active). In addition, the results for the growth in the assay with UACC-257 melanoma and in the assay on M14 melanoma were 52.3% and 11.2%, respectively.

As to `Oc1ccc(-c2nc3ccc4[nH]ncc4c3c3c2CCCC3)c2cccnc12`, the growth was -7.85% (active) in the assay with NCI-H23 lung; -2.05% (active) with NCI-H226 lung; 11.3% in the assay on NCI-H322M lung; 5.46% (active) with HOP-62 NSCLC; -21.7% (active) in the assay on NCI-H460 lung; -16.7% (active) with HOP-92 NSCLC. For the same compound, the growth with NCI-H522 lung is 15%; in the assay on A549/ATCC NSCLC, -34% (active); in the assay with 786-0 renal, 2.06% (active); with COLO 205 colon, -11.6% (active); in the assay on DU-145 prostate, 11.6%; in the assay on K-562 leukemia it was 7.23% (active). Moreover, the growth in the assay with MALME-3M melanoma is -3.69% (active); in the assay with MDA-MB-231 breast, 18.8%; in the assay on RXF 393 renal it was -9.52% (active); with SF-268 CNS, 0.245% (active); in the assay with SF-295 CNS, -4.23% (active); in the assay on SF-539 CNS, -1.03% (active). In addition, the results for the growth with UACC-257 melanoma and in the assay with M14 melanoma were -20.4% (active) and 3.35% (active), respectively.

Take `Cc1nc2ccccc2c(/C=C/c2ccc(Cl)cc2)c1C(=O)/C=C/c1cccs1`: the growth in the assay with NCI-H23 lung was 67.8%; with NCI-H226 lung, 81.2%; with NCI-H322M lung, 87.4%; in the assay with HOP-62 NSCLC, 94.9%; with NCI-H460 lung, 66.7%; in the assay with HOP-92 NSCLC, 64.1%. Also, the growth was 57.4% with NCI-H522 lung; 88.1% in the assay with A549/ATCC NSCLC; 87.4% with 786-0 renal; 82% in the assay on COLO 205 colon; 79% with DU-145 prostate; 44.7% in the assay on K-562 leukemia. The growth was 107% in the assay on MALME-3M melanoma; 75.8% in the assay with MDA-MB-231 breast; 83.7% in the assay with RXF 393 renal; 78.8% in the assay on SF-268 CNS; 82% in the assay with SF-295 CNS; 99.5% in the assay with SF-539 CNS. Moreover, the growth with UACC-257 melanoma is 79.9%; in the assay with M14 melanoma, 82%.

As for `O=c1c2cc(F)cc(Cl)c2sc2c(NCCCNCCO)nc3ccccc3c12`, the growth in the assay with NCI-H23 lung is 89.9%; in the assay with NCI-H226 lung, 106%; in the assay with NCI-H322M lung, 89.8%; in the assay with HOP-62 NSCLC, 90.1%; in the assay with NCI-H460 lung, 10.3%; in the assay with HOP-92 NSCLC it was 65.6%. Further, the growth in the assay with NCI-H522 lung was 92.4%; with A549/ATCC NSCLC, 83.7%; in the assay with 786-0 renal, 81.7%; in the assay on COLO 205 colon, 73.5%; with DU-145 prostate it was 77%; in the assay with K-562 leukemia, 18.7%. Further, the growth in the assay on MALME-3M melanoma is 99.8%; in the assay with MDA-MB-231 breast, 48.8%; with RXF 393 renal, 80.3%; with SF-268 CNS it was 67.1%; in the assay with SF-295 CNS, 104%; in the assay on SF-539 CNS, 88.5%. Moreover, the growth is 109% in the assay with UACC-257 melanoma and 62.3% with M14 melanoma.

`O=c1ccc(N=Nc2ccccc2)ccc1Cl`: the growth is 16.4% in the assay on NCI-H23 lung; 87.7% in the assay with NCI-H226 lung; 103% in the assay on NCI-H322M lung; 93.9% in the assay with HOP-62 NSCLC; 98% in the assay with NCI-H460 lung; 114% with HOP-92 NSCLC. For the same compound, the growth is -22.6% (active) in the assay on NCI-H522 lung; 103% with A549/ATCC NSCLC; 48.8% in the assay on 786-0 renal; 68.4% in the assay on COLO 205 colon; 93.2% in the assay on DU-145 prostate; 0.344% (active) in the assay with K-562 leukemia. In addition, the growth with MALME-3M melanoma was 55%; in the assay with MDA-MB-231 breast it was -1.83% (active); with RXF 393 renal, 6.49% (active); with SF-268 CNS, 92.5%; in the assay with SF-295 CNS it was 69.6%; with SF-539 CNS it was 45.8%. Besides, the growth in the assay on UACC-257 melanoma is 74.6%; in the assay on M14 melanoma, 46.6%.

Values taken from PubChem BioAssay (NCI).
